# In the supplement of paper PMC6992640:
# ± gives the standard deviation of the averaged measurements.
# What was measured:
# [1] = tested on: HCI01 (cells of a triple-negative basal-like breast cancer xenograft); test: cell viability (% of vehicle); higher = less cytotoxic; details: 10 µM; 72 h
# [2] = tested on: HCI09 (cells of a triple-negative luminal androgen receptor type breast cancer xenograft); test: as above; details: 10 µM; 72 h
# [3] = tested on: HCI11 (cells of an ER-positive luminal breast cancer xenograft); test: as above; details: 10 µM; 72 h
# [4] = tested on: HCI13 (cells of an ER-positive luminal breast cancer xenograft); test: as above; details: 10 µM; 72 h
# [5] = tested on: HCI16 (cells of a triple-negative basal-like breast cancer xenograft); test: as above; details: 10 µM; 72 h
# [6] = tested on: UCD52 (cells of a triple-negative basal-like breast cancer xenograft); test: as above; details: 10 µM; 72 h
# [7] = tested on: WHIM2 (cells of a triple-negative basal-like breast cancer xenograft); test: as above; details: 10 µM; 72 h
# [8] = tested on: WHIM30 (cells of a triple-negative basal-like breast cancer xenograft); test: as above; details: 10 µM; 72 h
# [9] = tested on: HCI03 (cells of an ER-positive luminal breast cancer xenograft); test: as above; details: 10 µM; 72 h
# [10] = tested on: HCI01; test: cell viability of combination (% of vehicle); higher = less cytotoxic; details: 1 µM; 72 h; partner dose: 10 nM
# Procedure: (§1)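 PDX cells were treated for 72 h with each drug at 1 µM plus carfilzomib (10 nM; 100 nM for WHIM2). Luciferase viability is expressed as percent of vehicle.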
# [11] = tested on: UCD52; test: as above; details: 1 µM; 72 h; partner dose: 10 nM
# Procedure: as §1
SMILES,cell viability [1],cell viability [2],cell viability [3],cell viability [4],cell viability [5],cell viability [6],cell viability [7],cell viability [8],cell viability [9],cell viability of combination [10],cell viability of combination [11]
CCN(CC)CCNC(=O)c1ccc(N)cc1.Cl [Procainamide HCl],110 ± 3.9,108 ± 4.1,95.8,98 ± 2.4,116,100 ± 7.8,110 ± 10,197 ± 10,,,
Cn1cnc2c(F)c(Nc3ccc(Br)cc3Cl)c(C(=O)NOCCO)cc21 [AZD6244 (Selumetinib)],,82.9 ± 23,112,92.21 ± 0.79,,84.4 ± 13,79.7 ± 8.5,,83.9,,
CNCCc1ccccn1.Cl.Cl [Betahistine 2HCl],,103 ± 23,140,89.7 ± 17,,133 ± 48,93.5 ± 30,186 ± 14,134,,
O=C(C=Cc1cccc(S(=O)(=O)Nc2ccccc2)c1)NO [Belinostat (PXD101)],,39.6 ± 33,6.42,55.1 ± 25,,,43.7 ± 1.1,,104,,
O=c1oc2cc(O)ccc2s1 [Tioxolone],115.5 ± 0.72,87.9 ± 13,96.8,85.9 ± 17,172,109.1 ± 0.84,129 ± 28,145 ± 30,,,
CCn1cc(C(=O)O)c(=O)c2cnc(N3CCCC3)nc21 [Piromidic Acid],151 ± 52,132 ± 5,110,171 ± 27,125,145 ± 4.4,,,,,
CO[C@H]1C[C@@H]2CC[C@@H](C)[C@@](O)(O2)C(=O)C(=O)N2CCCC[C@H]2C(=O)O[C@H]([C@@H](C)C[C@@H]2CC[C@@H](OCCO)[C@H](OC)C2)CC(=O)[C@H](C)/C=C(\C)[C@@H](O)[C@@H](OC)C(=O)[C@H](C)C[C@H](C)/C=C/C=C/C=C/1C [Everolimus (RAD001)],,27.5 ± 4,102,54.91 ± 0.39,179,55.2 ± 9.9,41.9 ± 4.8,160 ± 35,69.8,,
C#Cc1cccc(Nc2ncnc3cc(OC)c(OCCCCCCC(=O)NO)cc23)c1,,22.1 ± 10,4.55,77.52 ± 0.49,,,44.4 ± 5,,105,,
N#CCC(C1CCCC1)n1cc(-c2ncnc3[nH]ccc23)cn1 (configuration not stated),,106 ± 19,129,76.1 ± 14,106,117.7 ± 0.47,134 ± 12,187.4 ± 1.7,185,,
CC(C)Cc1ccc(C(C)C(=O)O)cc1.NCCCCC(N)C(=O)O (configuration not stated) [Ibuprofen Lysine],,106 ± 12,138,131 ± 6.2,162,132 ± 29,84.8 ± 3.6,170 ± 23,130,,
CCCCOc1ccc(CC(=O)NO)cc1 [Bufexamac],182.8 ± 1.2,140 ± 6.6,173,141 ± 35,,148 ± 29,112 ± 2.7,102 ± 3.6,,,
Cc1nnc(C(C)C)n1C1CC2CCC(C1)N2CCC(NC(=O)C1CCC(F)(F)CC1)c1ccccc1 (configuration not stated) [Maraviroc],110 ± 12,95.9 ± 3.6,129,73.7 ± 15,163,88.8 ± 1.3,91.4 ± 26,123 ± 18,,,
COc1ccc(-c2cc(=O)c3c(O)cc(O)cc3o2)cc1O [Diosmetin],169 ± 46,170 ± 120,,,181,,,,,,
OCC1OC(Oc2cc(O)cc(C=Cc3ccc(O)cc3)c2)C(O)C(O)C1O (configuration not stated) [Polydatin],155 ± 18,113 ± 15,142,99.9 ± 1.1,195,,109 ± 35,,,,
CC1(C)CCC(CN2CCN(c3ccc(C(=O)NS(=O)(=O)c4ccc(NCC5CCOCC5)c([N+](=O)[O-])c4)c(Oc4cnc5[nH]ccc5c4)c3)CC2)=C(c2ccc(Cl)cc2)C1,83.9 ± 55,61.5 ± 30,68.4,129 ± 10,80,101 ± 14,151 ± 32,99.4 ± 53,,,
Clc1ccc(C(Cn2ccnc2)OCc2c(Cl)cccc2Cl)c(Cl)c1.O=[N+]([O-])O (configuration not stated) [Isoconazole nitrate] + CC(C)C[C@H](NC(=O)[C@H](CCc1ccccc1)NC(=O)CN1CCOCC1)C(=O)N[C@@H](Cc1ccccc1)C(=O)N[C@@H](CC(C)C)C(=O)[C@@]1(C)CO1 [Carfilzomib],,,,,,,,,,92.6,61.5
CC(C)c1nc(N(C)S(C)(=O)=O)nc(-c2ccc(F)cc2)c1C=CC(O)CC(O)CC(=O)[O-].CC(C)c1nc(N(C)S(C)(=O)=O)nc(-c2ccc(F)cc2)c1C=CC(O)CC(O)CC(=O)[O-].[Ca+2] (configuration not stated) [Rosuvastatin Calcium] + CC(C)C[C@H](NC(=O)[C@H](CCc1ccccc1)NC(=O)CN1CCOCC1)C(=O)N[C@@H](Cc1ccccc1)C(=O)N[C@@H](CC(C)C)C(=O)[C@@]1(C)CO1 [Carfilzomib],,,,,,,,,,80.8,67.7
CC(C=CC1=C(C)CCCC1(C)C)=CC=CC(C)=CC(=O)O [Tretinoin (Aberela)],,,149,146 ± 12,175,,58.5 ± 19,,143,,
CNC(=O)c1ccccc1Sc1ccc2c(C=Cc3ccccn3)n[nH]c2c1,,,158,,150,191 ± 4.7,,,,,
"O=C(CCCCCCC(=O)Nc1ccccc1)NO [Vorinostat (SAHA, MK0683)]",,46.1 ± 37,21.7,61 ± 23,,,47.5 ± 4.1,,,,
